To fix the notation:
T1: USP38, Q8NB14
T1 chain: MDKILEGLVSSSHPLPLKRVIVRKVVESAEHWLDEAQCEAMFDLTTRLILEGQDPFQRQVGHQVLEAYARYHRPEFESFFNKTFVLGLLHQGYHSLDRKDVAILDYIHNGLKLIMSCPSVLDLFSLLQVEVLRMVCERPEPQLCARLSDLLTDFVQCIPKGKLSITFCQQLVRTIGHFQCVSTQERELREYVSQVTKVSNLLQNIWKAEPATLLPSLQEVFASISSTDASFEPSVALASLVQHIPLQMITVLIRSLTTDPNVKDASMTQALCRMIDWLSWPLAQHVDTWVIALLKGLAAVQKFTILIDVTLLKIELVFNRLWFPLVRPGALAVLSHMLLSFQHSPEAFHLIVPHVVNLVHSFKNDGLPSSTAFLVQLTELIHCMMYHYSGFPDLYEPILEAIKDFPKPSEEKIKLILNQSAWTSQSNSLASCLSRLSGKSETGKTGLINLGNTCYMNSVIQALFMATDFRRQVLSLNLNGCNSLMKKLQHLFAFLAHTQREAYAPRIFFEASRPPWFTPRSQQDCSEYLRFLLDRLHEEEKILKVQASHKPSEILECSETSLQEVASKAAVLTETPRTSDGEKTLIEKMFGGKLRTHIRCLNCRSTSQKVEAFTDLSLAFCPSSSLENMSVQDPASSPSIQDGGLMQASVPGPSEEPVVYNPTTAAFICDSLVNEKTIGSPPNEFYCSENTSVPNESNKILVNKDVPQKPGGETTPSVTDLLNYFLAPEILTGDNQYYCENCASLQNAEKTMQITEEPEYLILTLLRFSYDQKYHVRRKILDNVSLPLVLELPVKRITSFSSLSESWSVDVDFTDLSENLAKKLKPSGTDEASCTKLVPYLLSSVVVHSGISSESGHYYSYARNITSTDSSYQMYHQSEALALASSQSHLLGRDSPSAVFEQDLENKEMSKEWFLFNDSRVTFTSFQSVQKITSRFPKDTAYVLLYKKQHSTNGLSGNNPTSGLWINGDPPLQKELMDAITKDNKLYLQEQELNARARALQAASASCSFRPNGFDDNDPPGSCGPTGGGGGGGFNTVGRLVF

B1: usp_38_diff_out_18_14_282 (protein)
chain: MEELSEALKSNLESLKKDVEEDTKRVIELLEKNKDDPERVKRIYERAERNLEGVLTYAEEVLELAEKLGDEEVKKAAEELKKEAEKAREEIKKKVEKVLA
B2: usp_38_diff_out_18_14_283 (protein)
chain: SEELSKALKSNLESLKEDVKKDTERVLRLLEKRKDDPEQVKRIKERAERNLEGVITYAEEVLKEAEKEGDEEVKKAAKELIEEAKKAREKIEEKVKEVLA
B3: usp_38_diff_out_18_14_279 (protein)
chain: SEELNEALLSNLESLKEDVERDTERVLRLLEANRDDPERVKRIVERAERNLAGVIEFAKEVLKEAEKAGNEELLKAAKELIKRAKEALERIRRKAEEVLA
B4: usp_38_diff_out_18_14_284 (protein)
chain: SAELAAAEKAALEILKTDVKKDTERVIRLLKKAKDDPERVKRIYERAKRNLEGVETYAKEVLERAKKAGDKETKAAAEELLKEIEEAKKKIEEAYKEVMA
B5: usp_38_diff_out_18_14_291 (protein)
chain: SEELSEAEKSALELLKEEVKKDTERTIKLLEKVKDDPERVERIVERANRNLEGVRAYAEAVKKEAEARGDEETVKAAEELLKTIEEARERIEKAYKEVKA
B6: usp_38_diff_out_18_14_287 (protein)
chain: SEEEAEALKSALEILRGDVDAYTERVIRLLEQAAGDPERVRRIHERARRNLAGVRAYAEEVLKRAEEAGDEETKKAAEELLRRVAEAEARIAARYAEVTA
B7: usp_38_diff_out_18_14_290 (protein)
chain: SEELSKAEISALELLKKEVKENTERTIKLLEKVKDDPELVKRVMERAERNLAGVRAYAEDVKERAKERGDEETVKAAEELLKEIEEARKKLKEEYKKVMA
B8: usp_38_diff_out_18_14_275 (protein)
chain: SSELSEALQSNLESLKKDVKEDTERVLRLLEKRKDDPEQVKRIEERARRNLEGVIKFAEEVLKLAKELGDKETQKAAEELIKLAKEARKRVEEKVKEVLA
B9: usp_38_diff_out_18_14_285 (protein)
chain: SAELAAAEKSALEILKKDVKEFTKRVIRLLKKSKDDPERVKRIYDRAKRDLAGVEKYAQEVLKRAEKAGDKETKAAAKELLKEIEKAKEEIEKEYKEVMA
B10: usp_38_diff_out_18_14_286 (protein)
chain: SAELAAAEKSALEILKKDVKEDTKRVIRLLEKAKDDPELVERIYERAKRDLAGVRAYAEEVLKRAEEAGDEETKAAAKELLKEIDKAKKEIDAAYKKVMA
B11: usp_38_diff_out_18_14_288 (protein)
chain: SEELSEAEISALKLLREDVERDTERTIRLLERARDDPERVRRIVERRERNLAGVRAYAEEVKKEAEERGDEETVKAAEELLRAIEEARARVAAARERVLA
B12: usp_38_diff_out_18_14_280 (protein)
chain: SEELSEALLSNLKSLKKDVEEYTKRVLRLLEKNKDDPERVKRIKERAERNLAGVKKYAEEVLKEAEEEGDEETLKAAKELKETAEKALAEIEKKVKEVLA
B13: usp_38_diff_out_18_14_276 (protein)
chain: SSELSEALKSNLESLKKDVKEDTERVLRLLDKRKDDPEQVKRIVERAERDLAGVREYAKEVLREAEERGDEETKKAAEELLKEADAALAKVKAKAKEVLA
B14: usp_38_diff_out_18_14_289 (protein)
chain: AEELSAAERAALELLLEEVRRDTERTIRLLRRVRDDPERVERIVERAERNLAGVRAYAEDVRARARAAGDEETVAAADRLLAEVEAARARIEEERRRVLA
B15: usp_38_diff_out_18_14_277 (protein)
chain: SEELKEALKSNLESLKKDVEEDTKRVIELLDKRKDDPEEVKRIYERAKRNLAGVKEYAKEVLEEAEKAGDEETKKAAEELIKKAEEAEKKIEEKVKEVLA
B16: usp_38_diff_out_18_14_281 (protein)
chain: SEELSKALLSNLESLKKDVEEDTERVLRLLEKNKDDPERVKRIVERAERDLAGVIEYAKEVLELAKKNGDEETLKAAKELIKKAEEARKRIEEKAKKVLA

For this assay, the target named is T1, USP38, Q8NB14. In words: median log2 fold change of GCK-ALFA target abundance (FLAG IP / Myc IP barcode read proportion) (log2 ratio); each designed protein is fused to an ALFA-tag nanobody in HEK293 cells to bring the named protein to FLAG-tagged glucokinase (GCK); Myc marks an untargeted standard; higher = target protein stabilised (more abundant). Conditions: target protein: 3xFLAG-MCP-GCK-ALFA reporter; HEK293 landing pad (RPLP). The method in brief: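 The readout is target abundance, the per-binder median log2 ratio of FLAG to Myc barcode read proportions. It came from HEK293 landing-pad cells carrying a recombined ALFA-nanobody-fused binder library, induced with 2 μg mL^−1 doxycycline and transfected with a plasmid for a FLAG-tagged target and a Myc-tagged standard. After 48 h, lysates were immunoprecipitated with anti-FLAG and anti-Myc, and circular RNA barcodes were reverse transcribed, amplified and sequenced. Each barcode needed a proportion of at least 10^−7 in both replicates and each binder at least 3 barcodes per replicate, a pseudocount of 10^−6 was added, and the replicates were pooled.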
On to B1, for which the “median log2 fold change” value came out at 0.237.

On to B2, for which the “median log2 fold change” value was -0.104.

As to B3, the “median log2 fold change” value was -0.00242.

In the case of B4, the “median log2 fold change” value turned out to be 0.0553.

Turning to B5, the “median log2 fold change” value is -0.0115.

With B6, the “median log2 fold change” value is -0.622.

Consider B7, for which the “median log2 fold change” value was determined as 0.00299.

For B8, the “median log2 fold change” value was -0.129.

As to B9, the “median log2 fold change” value was -0.615.

For the molecule B10, the “median log2 fold change” value came to 0.128.

For the molecule B11, the “median log2 fold change” value is -0.282.

In the case of B12, the “median log2 fold change” value is -0.87.

With B13, the “median log2 fold change” value worked out at 0.242.

Regarding B14, the “median log2 fold change” value was -0.0195.

On to B15, for which the “median log2 fold change” value came to 0.312.

For the molecule B16, the “median log2 fold change” value was found to be 0.189.

The values above are taken from the supplement of paper PMC12632987.
